# Measurements taken from publication PMC7862700, “An all-to-all approach to the identification of sequence-specific readers for epigenetic DNA modifications on cytosine”.
# Experiments:
# Experiment in all cases: DAPPL (digital affinity profiling via proximity ligation, sequencing); 10 mM Tris-HCl pH 7.5, 50 mM NaCl, 1 mM DTT, 4% glycerol, room temperature, 30 min; GST-TFs on glutathione beads, 16-mer random dsDNA library, 0.1% formaldehyde crosslink after washing; high values mean tight binding
# Conditions in all cases: protein: recombinant; tags: N-terminal GST; dsDNA, one strand shown
# FLI1 = biological target: T1, FLI1 (Homo sapiens, UniProt Q01543 1-452)
# T1 sequence: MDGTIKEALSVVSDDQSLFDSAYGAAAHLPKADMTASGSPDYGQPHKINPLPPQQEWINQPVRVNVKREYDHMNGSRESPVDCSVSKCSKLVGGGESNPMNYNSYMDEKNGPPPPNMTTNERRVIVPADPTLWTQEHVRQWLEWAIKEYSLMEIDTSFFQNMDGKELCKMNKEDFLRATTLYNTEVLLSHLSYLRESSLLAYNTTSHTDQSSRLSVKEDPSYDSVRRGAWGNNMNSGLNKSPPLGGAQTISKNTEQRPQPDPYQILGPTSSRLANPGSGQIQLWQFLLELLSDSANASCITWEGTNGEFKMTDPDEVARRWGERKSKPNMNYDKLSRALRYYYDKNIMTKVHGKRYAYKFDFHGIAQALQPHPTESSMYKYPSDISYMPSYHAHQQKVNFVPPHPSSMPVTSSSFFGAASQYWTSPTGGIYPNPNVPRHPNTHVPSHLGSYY
# In short: (§1)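 Yeast served to express human transcription factors as GST fusions, which were then captured on glutathione beads and labelled with DNA barcodes. Pooled with a tag-only sample, they were incubated with 200 nmole of a 16-mer random double-stranded DNA library for 30 min at room temperature in Tris/NaCl/DTT/glycerol buffer, washed, crosslinked with 0.1% formaldehyde, ligated by proximity, amplified by PCR and sequenced. Dividing each hexamer's read frequency for a factor by its frequency for the tag-only sample gives the binding signal.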
# SPIC = biological target: T2, SPIC (Homo sapiens, UniProt Q8N5J4 1-248)
# T2 sequence: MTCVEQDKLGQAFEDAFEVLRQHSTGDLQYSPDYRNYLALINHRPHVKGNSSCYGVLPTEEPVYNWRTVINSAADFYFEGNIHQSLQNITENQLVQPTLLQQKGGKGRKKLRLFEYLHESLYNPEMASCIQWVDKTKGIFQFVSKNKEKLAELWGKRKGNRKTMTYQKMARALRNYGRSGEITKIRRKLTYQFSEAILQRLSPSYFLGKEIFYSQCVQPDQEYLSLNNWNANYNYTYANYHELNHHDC
# In short: as §1
# ETV3 = biological target: T3, ETV3 (Homo sapiens, UniProt P41162-2 1-143)
# T3 sequence: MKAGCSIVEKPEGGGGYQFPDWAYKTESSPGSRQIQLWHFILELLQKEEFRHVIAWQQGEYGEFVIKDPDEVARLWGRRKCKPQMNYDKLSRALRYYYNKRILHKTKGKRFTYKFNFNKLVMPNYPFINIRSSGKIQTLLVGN
# In short: as §1
sequence,measurement,setting,value
ATTCGG,binding signal,FLI1,"1.01 fold enrichment (6-mer frequency, TF over GST control)"
same,binding signal,SPIC,"1.04 fold enrichment (6-mer frequency, TF over GST control)"
same,binding signal,ETV3,"1.02 fold enrichment (6-mer frequency, TF over GST control)"
